Data from the supplement of paper PMC6555819.

What was measured:
Experiment in all cases: PBM binding z-score (relative to random genomic background probes); higher = stronger binding; sequences stand for … in GC…GCGATTGACAGCGTAGAATGAAGG
[1] = test system: RARb homodimer (NR concentration 270 nM)
In short: (§1)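 Random background probes are the reference for binding z-scores. These scores derive from regression-normalized fluorescence on custom Agilent 4×180K protein-binding microarrays incubated 1 h with ligand-free nuclear receptor dimers. Binding was detected with antibodies against each partner (one per run).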

[2] = test system: RARg:RXRa (NR concentration 270 nM, RXRa partner concentration 90 nM)
In short: as §1

[3] = test system: RARg homodimer (NR concentration 270 nM)
In short: as §1

[4] = test system: RXRa DBDmut IVT, anti-RXR (DBD mutation: RXRa K156A/R161A, NR concentration 90 nM)
In short: as §1

[5] = test system: RXRa homodimer (NR concentration 180 nM)
In short: as §1

[6] = test system: THRa:RXRa (NR concentration 90 nM, RXRa partner concentration 90 nM)
In short: as §1

[7] = test system: THRa homodimer (NR concentration 90 nM)
In short: as §1

[8] = test system: VDR homodimer (NR concentration 270 nM)
In short: as §1

Row | Sequence | PBM binding z-score [1] | PBM binding z-score [2] | PBM binding z-score [3] | PBM binding z-score [4] | PBM binding z-score [5] | PBM binding z-score [6] | PBM binding z-score [7] | PBM binding z-score [8]
1 | TCTCGGAGGACACGAAAGGTCAAAGCTCGACATC | 5.19 | 5.82 | 6.04 | 1.63 | 5.82 | 4.18 | 1.76 | 2.51
2 | AATACAGGGGCACTAGGCCAGAGTAGGTACGAAT | 0.82 | 0.814 | 0.835 | 0.764 | 0.611 | 0.473 | -0.285 | 0.185
3 | TCTAGTTGGTCAAAGGTCGCACACTCGAAATGCG | 3.14 | 4.78 | 2.91 | 1.27 | 5.6 | 2.48 | 0.836 | 1.26
4 | GCAGACAGGTCAAACGCAGGTAACTCAGGGTGGC | 2.7 | 5.58 | 4.53 | 2.16 | 4.65 | 3.23 | -0.195 | 0.795
5 | ATACCAAGGTGATCGTGAGGACGTTGATACTAAC | 0.51 | 0.635 | 0.393 | -0.27 | 0.264 | 2.96 | 1.97 | 0.714
6 | TCATATAGGTAAACAGGTGAAAGTTCGTAAGTTA | 1.49 | 1.11 | 0.601 | 1.62 | 2.31 | 1.4 | 0.587 | 1.55
7 | ACATACGGGTCAACGAGGTTATAGCACGCGTATA | 3.66 | 5.55 | 5.24 | 2.49 | 5.71 | 3.82 | 0.951 | 3.69
